# Source: PubChem BioAssay (EPA / NIEHS)
# Several values for one entry are separate records, joined by “and”; a condition that tells them apart may be missing. Equal values may be shown once. Results filed as inconclusive are left out. Where a structure was tested more than once in an assay, its records may differ in their call. Activity calls are given as the source filed them. How the source made its calls: active means hit-call score of the fitted dose curve at least 0.9, where 1 is the maximum; inconclusive means response in the unintended direction; inactive means score below 0.9.
# Assay: ATG_XTT_Cytotoxicity: Cytotoxicity Assessment in the Attagene TRANS-FACTORIAL HepG2 Assay (AID 2283584)
# How it was run: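 Viability endpoint from XTT after 24 h chemical exposure of reporter-transfected human HepG2 liver cells; signal loss fitted relative to DMSO negative control.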
row,Compound,outcome
1,C=C(C)[C@H]1CC=C(C)CC1,inactive
2,c1ccc(CCCc2ccncc2)cc1,inactive
3,COc1cc(NC(=O)CC(C)=O)c(OC)cc1Cl,inactive
4,Cc1cccc(N(C)C(=S)Oc2ccc3ccccc3c2)c1,inactive
5,CC/C=C\CCOC(=O)CCCCC,inactive
6,Nc1ncn([C@@H]2O[C@H](CO)[C@@H](O)[C@H]2O)c(=O)n1,inactive
7,Nc1ccc(N=Nc2ccccc2)c(N)n1,inactive

# Assay: TOX21_p53_BLA_p2_viability: Viability Assessment in the Tox21 HCT-116 p53 Agonism Beta-lactamase Assay, Phase 2 (AID 2283591);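 further: compound exposure lasted 16 h at 37 °C; actives lower the ATP signal meaning cytotoxicity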
# How it was run: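 HCT116 p53-bla cells, 4000/well, dosed after 5 h plating (217-fold dilution of DMSO stocks) and incubated 16 h at 37C. Viability taken as cellular ATP by CellTiter-Glo luminescence after 30 min RT; signal loss marks cytotoxicity.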
Compound,AC50,outcome
CCOC(=O)N1CCC(=C2c3ccc(Cl)cc3CCc3cccnc32)CC1,69.7 µM (active) and 36.8 µM (active),–
C=C(C)[C@H]1CC=C(C)CC1,–,inactive
COC(=O)/C=C\C(=O)O,–,inactive
CCOC(=O)NNc1nncc2ccccc12,–,inactive
C=CC(=O)OCCOC(=O)C=C,–,inactive
CCCCCCCCC(=O)OCC,–,inactive
C[C@]12CCC(=O)C=C1CC[C@@H]1[C@@H]2C(=O)C[C@@]2(C)[C@H]1CC[C@]2(O)C(=O)CO,–,inactive
O=C1C=CC(=O)O1,–,inactive
Nc1cccc(C(F)(F)F)c1,–,inactive
O=C(c1ccccc1)c1ccc(O)c(O)c1O,–,inactive
FC(F)(F)C(=NOCC1OCCO1)c1ccc(Cl)cc1,–,inactive
CC(C)(Oc1ccc(C2CC2(Cl)Cl)cc1)C(=O)O (stereo not drawn),–,inactive
Cc1cc(=O)n(-c2ccccc2)n1C,–,inactive
SCCc1cnccn1,–,inactive
O=C1OC(=O)c2cc(Oc3ccc4c(c3)C(=O)OC4=O)ccc21,–,inactive
CC(=O)Oc1ccc(C(C)=O)cc1,–,inactive
c1ccc(CCCc2ccncc2)cc1,–,inactive
O=C(O)CCCCCCCCCC(=O)O,–,inactive
CCC(Cc1ccccc1)(C(=O)c1ccc(N2CCOCC2)cc1)N(C)C (stereo not drawn),–,inactive
CC1=Nc2ccc3ccccc3c2C1(C)C,–,inactive

Compound,AC50,outcome
CCCC(=O)OCc1ccccc1,–,inactive
COc1cc(NC(=O)CC(C)=O)c(OC)cc1Cl,18.8 µM (active),inactive
NCCCN1CCN(CCCN)CC1,–,inactive
c1ccc(-c2ccccn2)nc1,–,inactive
O=C(O)c1ccccc1Nc1cccc(C(F)(F)F)c1,–,inactive
Cc1cccc(N(C)C(=S)Oc2ccc3ccccc3c2)c1,–,inactive
O=C(O)CC(C(=O)O)C(CC(=O)O)C(=O)O (stereo not drawn),–,inactive
O=[N+]([O-])C1(Br)COCOC1,–,inactive
CC(C)=CCCC(C)C=O (stereo not drawn),–,inactive
O=C(/C=C/C=C/c1ccc2c(c1)OCO2)N1CCCCC1,–,inactive
C=CCOc1c(Br)cc(Br)cc1Br,–,inactive
O=c1cc[nH]c(=S)[nH]1,–,inactive
O=C(Nc1cccc(C(F)(F)F)c1)c1cc(Br)cc(Br)c1O,747 nM (active) and 1.12 µM (active),–
CC/C=C\CCOC(=O)CCCCC,–,inactive
Nc1ncn([C@@H]2O[C@H](CO)[C@@H](O)[C@H]2O)c(=O)n1,–,inactive
Nc1ccc(Cl)cc1Cl,–,inactive
C[C@]12C=CC(=O)C=C1CC[C@@H]1[C@@H]2[C@@H](O)C[C@@]2(C)[C@H]1CC[C@]2(O)C(=O)CO,–,inactive
Nc1ccc(N=Nc2ccccc2)c(N)n1,–,inactive
O=C1CCCCCCCCCCCCCCCO1,–,inactive
Cc1cc(C)c(C)c(C)c1,–,inactive
